PubChem BioAssay AID1159580 (chemical genetic matrix, 2015)
Out of some 5,500 compounds screened, about 2,000 (36%) were called active. About 18% were inconclusive and are not listed. Rule as the data show it: active = normalized growth mostly below about 0.91 (no sharp cut-off); inconclusive = no clear call, values can overlap the other calls; inactive = mostly above about 0.92. The list shows a part of the results.

Experiment: chemical genetic growth profiling, strain panel (AID 1159580);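 also: tested at 20 µM; growth read once vehicle control cultures reached saturation at 30 °C; 1 = growth at the plate median or of vehicle wells; lower values mean less growth of the strain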
Settings: S. cerevisiae deletion strains, growth OD

Measured: normalized growth

C=CC(N)CCC(=O)O (stereo not drawn)
inactive: locus YAL013W, strain DEP1, active compounds read low 1.02 | locus YAL021C, strain ccr4, active compounds read low 0.971 | locus YAL026C, strain drs2, active compounds read low 0.984 | locus YAL030W, strain snc1, active compounds read low 0.985 | locus YAL040C, strain CLN3, active compounds read low 1.07 | locus YBL061C, strain skt5, active compounds read low 0.976 | locus YBR009C, strain hhf1, active compounds read low 0.99 | locus YBR023C, strain chs3, active compounds read low 0.965 | locus YBR171W, strain sec66, active compounds read low 0.955 | locus YBR231C, strain swc5, active compounds read low 0.99 | locus YBR279W, strain paf1, active compounds read low 0.986 | locus YCL011C, strain gbp2, active compounds read low 0.975 | locus YCL016C, strain dcc1, active compounds read low 0.976 | locus YCL061C, strain MRC1 (second series), active compounds read low 1 | locus YCL061C, strain MRC1, active compounds read low 0.973 | locus YCL069W, strain vba3, active compounds read low 0.98 | locus YCR088W, strain abp1, active compounds read low 0.986 | locus YDL005C, strain med2, active compounds read low 0.977 | locus YDL040C, strain nat1, active compounds read low 0.984 | locus YDR001C, strain nth1, active compounds read low 0.975 | locus YDR069C, strain doa4, active compounds read low 0.992 | locus YDR137W, strain rgp1, active compounds read low 0.94 | locus YDR150W, strain NUM1, active compounds read low 1 | locus YDR159W, strain sac3, active compounds read low 1.01 | locus YDR195W, strain ref2 1 | locus YDR297W, strain sur2, active compounds read low 0.986 | locus YDR334W, strain swr1, active compounds read low 0.972 | locus YDR335W, strain msn5, active compounds read low 0.981 | locus YDR363W, strain ESC2, active compounds read low 0.993 | locus YDR392W, strain spt3, active compounds read low 0.922 | locus YEL003W, strain gim4, active compounds read low 0.996 | locus YEL037C, strain rad23, active compounds read low 0.975 | locus YEL061C, strain CIN8 (second series), active compounds read low 0.982 | locus YER002W, strain NOP16, active compounds read low 0.993 | locus YER015W, strain faa2, active compounds read low 0.992 | locus YER016W, strain bim1, active compounds read low 0.999 | locus YER111C, strain swi4, active compounds read low 0.973 | locus YER155C, strain BEM2 (second series), active compounds read low 0.988 | locus YFR010W, strain ubp6, active compounds read low 0.972 | locus YGL167C, strain pmr1, active compounds read low 0.973 | locus YGL173C, strain kem1, active compounds read low 0.975 | locus YGL227W, strain vid30, active compounds read low 0.99 | locus YGL240W, strain doc1, active compounds read low 0.993 | locus YGL253W, strain hxk2, active compounds read low 0.98 | locus YGR078C, strain PAC10, active compounds read low 0.987 | locus YGR229C, strain SMI1, active compounds read low 1.03 | locus YHR013C, strain ard1, active compounds read low 0.973 | locus YHR027C, strain rpn1, active compounds read low 0.972 | locus YHR142W, strain chs7, active compounds read low 0.94 | locus YJL092W, strain hpr5, active compounds read low 0.983 | locus YJL095W, strain BCK1 (second series), active compounds read low 0.987 | locus YJL115W, strain asf1, active compounds read low 0.972 | locus YJL129C, strain trk1, active compounds read low 0.977 | locus YJL154C, strain vps35, active compounds read low 0.974 | locus YJL164C, strain tpk1, active compounds read low 0.979 | locus YJL166W, strain qcr8, active compounds read low 0.971 | locus YJL187C, strain SWE1, active compounds read low 0.983 | locus YJR075W, strain HOC1, active compounds read low 1.01 | locus YKL160W, strain elf1, active compounds read low 0.964 | locus YKR026C, strain gcn3, active compounds read low 0.983 | locus YKR091W, strain srl3, active compounds read low 0.985 | locus YLL001W, strain dnm1, active compounds read low 0.96 | locus YLL026W, active compounds read low 1 | locus YLL041C, strain sdh2, active compounds read low 0.981 | locus YLR027C, strain aat2, active compounds read low 0.984 | locus YLR221C, strain rsa3, active compounds read low 0.958 | locus YLR258W, strain gsy2, active compounds read low 0.981 | locus YLR262C, strain YPT6 (second series), active compounds read low 0.975 | locus YLR320W, strain mms22, active compounds read low 0.952 | locus YLR342W, strain FKS1, active compounds read low 0.97 | locus YLR357W, strain rsc2, active compounds read low 0.971 | locus YLR370C, strain arc18, active compounds read low 0.968 | locus YLR384C, strain iki3, active compounds read low 0.965 | locus YML120C, strain ndi1, active compounds read low 0.981 | locus YMR058W, strain fet3, active compounds read low 0.98 | locus YMR125W, strain sto1, active compounds read low 0.968 | locus YMR129W, active compounds read low 0.988 | locus YMR205C, strain PFK2, active compounds read low 0.955 | locus YMR231W, strain pep5, active compounds read low 0.97 | locus YMR307W, strain GAS1, active compounds read low 1.02 | locus YNL071W, strain lat1, active compounds read low 0.986 | locus YNL128W, strain TEP1, active compounds read low 0.972 | locus YNL175C, strain NOP13, active compounds read low 0.99 | locus YNL197C, strain WHI3, active compounds read low 0.994 | locus YNL209W, strain ssb2, active compounds read low 0.991 | locus YNL224C, strain SQS1, active compounds read low 0.991 | locus YNL248C, strain rpa49, active compounds read low 0.968 | locus YNL322C, strain KRE1 (second series), active compounds read low 0.967 | locus YNR049C, strain mso1, active compounds read low 0.994 | locus YOR001W, strain rrp6, active compounds read low 0.996 | locus YOR070C, strain gyp1, active compounds read low 0.998 | locus YOR080W, strain dia2, active compounds read low 0.974 | locus YOR083W, strain WHI5 (second series), active compounds read low 0.991 | locus YOR083W, strain WHI5, active compounds read low 0.967 | locus YOR106W, strain vam3, active compounds read low 0.961 | locus YOR265W, strain rbl2, active compounds read low 0.98 | locus YOR270C, strain vph1, active compounds read low 0.939 | locus YOR290C, strain snf2, active compounds read low 0.945 | locus YPL051W, strain arl3, active compounds read low 0.973 | locus YPL055C, strain LGE1, active compounds read low 1 | locus YPL078C, strain atp4, active compounds read low 0.961 | locus YPL106C, strain sse1, active compounds read low 0.971 | locus YPL240C, strain hsp82, active compounds read low 0.986
